PubChem BioAssay (NCATS)
Inconclusive results are not listed. Unmarked numbers belong to inactive results. Calls of active or inactive are those of the source. Calls follow the shape of the dose curve; as a rule, active = well fitted inhibition curve with a large enough effect; inconclusive = small, poorly fitted or top-dose-only effect; inactive = flat fitted curve, though single readings scatter. *1 amine or outer side, *2 acyl side, *3 side chain or, on linkers, in order; H or OH if unused. Where a SMILES comes first, the peptide text is derived from it. [ ]: non-standard residue; d: D form. The star is where a group is joined. ξ: configuration not given here. X9 = CCC(C)(N*)C(=O)C1CC[C@@H](C(=O)N[C@@H](Cc2ccccc2)C(=O)NCC(=O)O)N1; X8 = O=C([C@@H]1CC(O)CN1[*:1])[*:2]; aIle = CC[C@@H](C)[C@H](N)C(=O)O; Thr(3ξ) = CC(O)[C@H](N)C(=O)O; ξIva = CCC(C)(N)C(=O)O; Aib = CC(C)(N)C(=O)O

Experiment: P-glycoprotein substrates identified in KB-8-5-11 adenocarcinoma cell line, qHTS therapeutic library screen (AID 1346987); also: nearly all actives have a fitted effect of over 65% in size
Details: KB-8-5-11 (P-gp overexpressing) viability, CellTiter-Glo, 72 h; series mostly up to 44.5 µM; activity change, negative = cytotoxicity: at the top concentration
Outline: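 Luminescence from CellTiter-Glo, read 5 min after addition, quantified survival of KB-8-5-11 (P-gp-overexpressing) cells exposed to compounds for 72 h. AC50 was derived from concentration-response curves.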
% is scaled to controls: 0 for no effect and ±100 for the full control effect.

Structure (SMILES) | activity change, negative = cytotoxicity | outcome
COc1ccc(Oc2c(Cl)cnn(C3c4ccccc4-c4ccccc43)c2=O)cc1 | -17.4% | –
C=C(C(=O)O)C1CC(OC(=O)CC(C)CC)C2(C)CCCC(=C)C2C1 (centres undefined) | 3.37% | –
CC1(C(=O)O)CCCC2(C)C3CCC4CC3(CCC12)CC4(O)CO (centres undefined) | -1.07% | –
C=CC(C)(CC/C=C(\C)C(=O)OC[C@H]1O[C@@H](OC(C)(C=C)CC/C=C(\C)C(=O)O[C@H]2[C@H](O)[C@@H](O)[C@H](OC(C)(C=C)CC/C=C(\C)C(=O)O)O[C@@H]2CO)[C@H](O)[C@@H](O)[C@@H]1O)O[C@@H]1O[C@H](CO)[C@@H](O)[C@H](O)[C@H]1O (some centres undefined) | – | inactive [at 9.29 µM]
COc1ccc(C2C(C(=O)O)C(C(=O)O)C2c2ccc(OC)cc2O[C@@H]2O[C@H](CO)[C@@H](O)[C@H](O)[C@H]2O)c(O[C@@H]2O[C@H](CO)[C@@H](O)[C@H](O)[C@H]2O)c1 (some centres undefined) | -2.15% [at 17.3 µM] | –
CC1(C)CC(NC(=O)C(=O)Nc2ccc(Cl)cc2)CC(C)(C)N1 | 4.78% | –
CC[C@@H](C)[C@H](NC(=O)C(C)(C)NC(=O)[C@H](CCC(N)=O)NC(=O)C(C)(CC)NC(=O)[C@H](Cc1c[nH]c2ccccc12)NC(C)=O)C(=O)N[C@H](C(=O)NC(C)(C)C(=O)N[C@@H](CC(C)C)C(=O)NC(C)(C)C(=O)N1CCC[C@H]1C(=O)N[C@@H](CCC(N)=O)C(=O)NC(C)(C)C(=O)N1CC(O)C[C@H]1C(=O)NC(C)(CC)C(=O)C1CC[C@@H](C(=O)N[C@@H](Cc2ccccc2)C(=O)NCC(=O)O)N1)C(C)O (some centres undefined) (Ac-W[ξIva]Q[Aib][aIle][Thr(3ξ)][Aib]L[Aib]PQ[Aib][X8]-X9) | -19% [at 5.11 µM] | –
COC(=O)c1ccccc1O[C@@H]1O[C@H](CO[C@@H]2OC[C@@H](O)[C@H](O)[C@H]2O)[C@@H](O)[C@H](O)[C@H]1O | – | inactive [at 17.3 µM]
CC1=C2C(=O)C=C(CO[C@@H]3O[C@H](CO)[C@@H](O)[C@H](O)[C@H]3O)[C@@H]2[C@H]2OC(=O)[C@H](C)[C@@H]2CC1 | 4.62% [at 17.3 µM] | –
CCOC(=O)c1ccc(NC2CCCCC2)c(N)c1 | -3.48% | –
CCCCOc1nc(N)c2c(n1)N(Cc1cccc(CN3CCCC3)c1)CC(=O)N2 | 6.11% | –
COc1cc(O)cc(C)c1C(=O)O[C@H]1[C@@H](O)[C@@H](n2ccc(=O)[nH]c2=O)O[C@@H]1CO | – | inactive [at 17.3 µM]
OC[C@H]1O[C@@H](OCc2ccccc2)[C@H](O[C@@H]2OC[C@@H](O)[C@H](O)[C@H]2O)[C@@H](O)[C@@H]1O | – | inactive [at 17.3 µM]
NC(=O)c1ccc(F)c2c1C[C@@H](N(C1CCC1)C1CCC1)CO2 | 6.81% | –
COc1cccc(CNc2ccc(S(=O)(=O)Nc3nc4ccccc4s3)cc2)c1O | – | inactive
NC1Nc2ccccc2C1(N)CC1NC(=O)C(Cc2ccccc2)NC(=O)C(Cc2ccccc2)NC1=O (centres undefined) | 5.46% [at 17.3 µM] | –
C/C=C(\C)C1C(C)=CC2CCC(OS(=O)(=O)O)C(C)C2C1/C=C/C=C/C(=O)O (centres undefined) | 6.83% [at 17.3 µM] | –
C=C1CC[C@@]2(OC1)O[C@H]1CC3C4CC=C5C[C@@H](O[C@@H]6O[C@@H](C)[C@H](O)[C@@H](O)[C@H]6O)C[C@@H](O[C@@H]6O[C@H](C)[C@H](O)[C@H](O)[C@H]6O[C@@H]6O[C@@H](C)[C@H](O)[C@@H](O)[C@H]6O)[C@]5(C)C4CC[C@]3(C)[C@H]1[C@@H]2C (some centres undefined) | 5.67% [at 9.29 µM] | –
COC(=O)C1=CO[C@@H](O[C@@H]2O[C@H](CO)[C@@H](O)[C@H](O)[C@H]2O)[C@H]2[C@@H]1C=C[C@]21C=C([C@H](C)OC(=O)/C=C/c2ccc(O[C@@H]3O[C@H](CO)[C@@H](O)[C@H](O)[C@H]3O)cc2)C(=O)O1 | – | inactive [at 17.3 µM]
Nc1nc(COC(=O)c2ccc([N+](=O)[O-])cc2)nc(Nc2ccccc2)n1 | 3.62% | –

Structure (SMILES) | activity change, negative = cytotoxicity | outcome
COc1cc([C@@H](O[C@@H]2O[C@H](CO)[C@@H](O)[C@H](O)[C@H]2O)[C@@H]2CO[C@H](c3ccc(O)c(OC)c3)[C@H]2CO)ccc1O | 5.88% [at 17.3 µM] | –
CC(=O)Nc1cccc2c1c(Sc1ccc(Cl)cc1)c(C)n2CC(=O)O | 2.16% | –
C/C=C(\C)C(=O)OC1C2(O)CC3=C4CC(=O)OC(c5ccoc5)C4(C)CCC3C(C)(C2=O)C(C(OC(C)=O)C(=O)OC)C1(C)C (centres undefined) | -6.33% [at 17.3 µM] | –
CCC(=O)N1CCc2cc(OC)c(O)cc2C1 | 4.69% | –
Oc1ccc(CC2NCCc3cc(O)c(O)cc32)cc1 (centres undefined) | – | inactive
Cc1ccc(C)c(NC(=O)CNS(=O)(=O)c2ccc3[nH]c(=O)oc3c2)c1 | 3.66% | –
C=C1C(O)CC2C(C(=O)O)=COC(OC3OC(CO)C(O)C(O)C3OC(=O)/C=C\c3ccc(O)cc3)C12 (centres undefined) | – | inactive [at 17.3 µM]
Cc1oc2nc3c(c(NC(=O)CN4CCCC4=O)c2c1C)CCCC3 | 2.3% | –
C=C(C(=O)O)[C@H]1C[C@]2(C)C(=O)CC[C@]23O[C@H]1C[C@@H]3C | 3.49% | –
On1ncc(C2CCNCC2)c1-c1cccc(-c2ccccc2)c1 | – | inactive
C/C(=C/CO)CC[C@H]1[C@]2(C)C[C@H](O)CC(C)(C)[C@H]2CC[C@]1(C)O | 4.85% | –
O=C(O)c1cccc(C(=O)CCC2OC(n3cnc4c(=O)[nH]cnc43)C(O)C2O)c1 (centres undefined) | – | inactive [at 17.3 µM]
O=C(Nc1cc(-c2ccccc2)nn1-c1ccccc1F)c1ccc([N+](=O)[O-])cc1 | -21.4% | –
COCC1OC(n2cnc3c(=O)[nH]cnc32)C(O)C1O (centres undefined) | – | inactive
CN1CCN(C(=O)c2cc3cc(Cl)ccc3[nH]2)CC1 | – | inactive
COc1c2c(c(C)c3c1C(=O)OC3)OC1(C)CC(O)C34OC(OC)(CC(O)C3(C)C1C2)OC4(C)C (centres undefined) | – | inactive [at 17.3 µM]
CC1(C)CC[C@]2(C(=O)O)CC[C@]3(C)C(=CCC4[C@@]5(C)C(=O)C[C@H](O)[C@@](C)(CO)C5CC[C@]43C)[C@@H]2C1 (some centres undefined) | -0.0343% [at 17.3 µM] | –
COc1ccc(-n2c(=O)[nH]c3cc(C(=O)NCc4ccc(Cl)cc4)sc3c2=O)nc1OC | 5.9% | –
CC(C(=O)Nc1cc(C#N)ccc1CCCC(=O)O)c1ccc(F)c2ccccc12 (centres undefined) | -4.03% | –
